The supplement of paper PMC13094657
Structures can show the parent of a compound that is named as a salt. ± gives the standard deviation of the averaged measurements.

What follows are compounds tested on MDA-MB-231 (assay: kynurenine production, fold change vs DMSO IFNg/TNF control; higher = more kynurenine produced (less inhibition)). Settings: pre-treatment time: 18 h then 24 h IFNg/TNF.
Summary of the method: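 MDA-MB-231 cells (7 × 10^4/well, 96-well plates, seeded 24 h earlier) were pre-treated 18 h with each natural product in 0.1% DMSO, then stimulated 24 h with IFNγ (1 U/ml) and TNF (6.25 ng/ml) at 37°C. Supernatant kynurenine was read at 492 nm after trichloroacetic acid and p-dimethylaminobenzaldehyde treatment, against 0–100 μM standards. Kynurenine production is the fold change over cytokine-stimulated vehicle wells on the same plate, averaged over duplicate plates in the first screening round.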

`COc1ccc2c3c1O[C@H]1C[C@@H](O)C=C[C@@]31CCN(C)C2` [Galantamine hydrobromide] (compound dose: 10 uM) and `C/C=C(/C)C(=O)O[C@H]1C(C)=C[C@]23C(=O)[C@@H](C=C(CO)[C@@H](O)[C@]12O)[C@H]1[C@@H](C[C@H]3C)C1(C)C` [Ingenol 3-Angelate] (compound dose: 10 uM) are within error of each other in kynurenine production: 0.792 ± 0.067 for the first, 0.979 ± 0.16 for the second.

`CCCCCC(=O)O[C@@H]1[C@@H](C)[C@@]2(O)[C@@H](C=C(CO)C[C@]3(O)C(=O)C(C)=C[C@@H]23)[C@@H]2C(C)(C)[C@]12OC(=O)CCCCC` [Phorbol 12, 13-Dihexanoate] (compound dose: 10 uM) and `CC1(C)CC[C@]2(C(=O)O[C@@H]3O[C@H](CO)[C@@H](O)[C@H](O)[C@H]3O)CC[C@]3(C)C(=CC[C@@H]4[C@@]5(C)CC[C@H](O[C@@H]6O[C@H](C(=O)O)[C@@H](O)[C@H](O)[C@H]6O)C(C)(C)[C@@H]5CC[C@]43C)[C@@H]2C1` [Chikusetsusaponin Iva] (compound dose: 10 uM) are within error of each other in kynurenine production: 0.896 ± 0.056 for the first, 0.788 ± 0.14 for the second.

For `C[C@@H]1O[C@@H](O[C@@H]2[C@@H](O)[C@H](O[C@H]3CC[C@]4(C)[C@H]5CC=C6[C@@H]7CC(C)(C)CC[C@]7(C(=O)O[C@@H]7O[C@H](CO)[C@@H](O)[C@H](O)[C@H]7O)CC[C@@]6(C)[C@]5(C)CC[C@H]4C3(C)C)O[C@H](C(=O)O)[C@H]2O)[C@H](O)[C@H](O)[C@H]1O` (compound dose: 10 uM), the kynurenine production was 0.932 ± 0.11.
